Potency and outcome data for nine compounds are collected here from PubChem BioAssay (Tox21).

Structures are written as SMILES. Records with an inconclusive call do not appear. The source made the active and inactive calls. Unless noted, the call rests on the fitted dose curve.

The nature of experiment [1]: qHTS assay to identify small molecule agonists of the peroxisome proliferator-activated receptor delta (PPARd) signaling pathway - cell viability counter screen (AID 743211; active means well fitted curve in the direction sought with a large enough effect in the repeat runs; an effect the other way counts as inactive or inconclusive; further: nearly all actives have a fitted effect of over 55% in size). The method, boiled down: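 Read-out: CellTiter-Glo luminescence, 30 min RT, measured in the same wells as the beta-lactamase reporter. Cells: GeneBLAzer PPAR delta UAS-bla HEK293H, 3000 cells/well, compound exposure 17 h at 37C.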
(qHTS replaces the single test concentration by a dilution series.)

In experiment [2] the target is Peroxisome proliferator-activated receptor delta (Homo sapiens) (UniProt Q03181). Briefly: qHTS assay to identify small molecule agonists of the peroxisome proliferator-activated receptor delta (PPARd) signaling pathway (AID 743212). The method, boiled down: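 Tox21 library screened in GeneBLAzer PPARd UAS-bla HEK293H cells. After compound treatment at 37 C, a FRET-based beta-lactamase substrate was applied for 2 h and fluorescence recorded.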
Chain of Peroxisome proliferator-activated receptor delta (Homo sapiens) (Q03181 whole entry, looked up): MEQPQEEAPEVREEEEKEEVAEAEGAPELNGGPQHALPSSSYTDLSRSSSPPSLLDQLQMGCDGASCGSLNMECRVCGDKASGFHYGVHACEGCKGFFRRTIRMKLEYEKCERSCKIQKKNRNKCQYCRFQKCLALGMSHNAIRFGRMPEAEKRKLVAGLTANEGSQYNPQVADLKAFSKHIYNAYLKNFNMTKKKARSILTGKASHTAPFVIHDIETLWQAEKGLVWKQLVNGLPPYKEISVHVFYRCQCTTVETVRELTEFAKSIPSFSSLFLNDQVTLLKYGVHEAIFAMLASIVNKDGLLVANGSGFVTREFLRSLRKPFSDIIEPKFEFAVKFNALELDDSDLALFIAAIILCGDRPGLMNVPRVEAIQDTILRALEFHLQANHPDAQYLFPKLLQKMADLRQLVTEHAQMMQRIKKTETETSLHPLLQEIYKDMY

Experiment [3] is described as follows: qHTS assay to identify small molecule antagonists of the peroxisome proliferator-activated receptor delta (PPARd) signaling pathway - cell viability counter screen (AID 743213; active means well fitted curve in the direction sought with a large enough effect in the repeat runs; an effect the other way counts as inactive or inconclusive; further: nearly all actives have a fitted effect of over 50% in size). The method, boiled down: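 CellTiter-Glo was added to PPARd-bla HEK293H wells following 17 h compound treatment in the presence of 300 nM L165041. Luminescence was recorded after 30 min at room temperature.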

The target of experiment [4] is Bile acid receptor (Homo sapiens) (UniProt Q96RI1). Kind of experiment: qHTS assay to identify small molecule antagonists of the farnesoid-X-receptor (FXR) signaling pathway (AID 743217; active means well fitted inhibition curve with a large enough effect in the signal ratio in the repeat runs, not every such curve was filed as active; the % refers to the signal ratio). The method, boiled down: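 Test compounds are pin-transferred onto FXR-bla HEK 293T cells, then chenodeoxycholic acid is added at 50 uM final. After 16 h at 37 °C, LiveBLAzer B/G substrate is applied for 2 h at room temperature and fluorescence read.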
Chain of Bile acid receptor (Homo sapiens) (Q96RI1 whole entry, looked up): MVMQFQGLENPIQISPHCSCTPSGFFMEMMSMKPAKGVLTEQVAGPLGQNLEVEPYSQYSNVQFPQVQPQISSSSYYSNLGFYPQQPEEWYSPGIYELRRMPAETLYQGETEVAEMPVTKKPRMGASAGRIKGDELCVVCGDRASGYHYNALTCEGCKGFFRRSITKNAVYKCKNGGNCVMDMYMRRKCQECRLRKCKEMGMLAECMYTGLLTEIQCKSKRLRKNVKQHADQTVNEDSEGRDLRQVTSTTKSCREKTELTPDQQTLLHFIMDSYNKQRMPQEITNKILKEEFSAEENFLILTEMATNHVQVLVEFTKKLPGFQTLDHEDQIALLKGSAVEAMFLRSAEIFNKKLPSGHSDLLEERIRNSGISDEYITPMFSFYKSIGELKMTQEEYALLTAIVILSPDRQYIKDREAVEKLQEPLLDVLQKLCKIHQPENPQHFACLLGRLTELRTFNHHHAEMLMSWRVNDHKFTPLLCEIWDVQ

A short description of experiment [5]: qHTS assay to identify small molecule agonists of the farnesoid-X-receptor (FXR) signaling pathway - cell viability counter screen (AID 743218; active means well fitted curve in the direction sought with a large enough effect in the repeat runs; an effect the other way counts as inactive or inconclusive; further: nearly all actives have a fitted effect of over 45% in size; further: potency means the concentration at half of the fitted maximal effect). The method, boiled down:
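Quantitative HTS counter screen measuring ATP-based viability via CellTiter-Glo luminescence in HEK 293T cells carrying a UAS-driven beta-lactamase reporter, after 16 h compound exposure at 37 C.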

Experiment [6] has as its target Bile acid receptor (Homo sapiens) (UniProt Q96RI1). Briefly: qHTS assay to identify small molecule agonists of the farnesoid-X-receptor (FXR) signaling pathway (AID 743220; active means well fitted activation curve with a large enough effect in the signal ratio in the repeat runs, not every such curve was filed as active; the % refers to the signal ratio). The method, boiled down: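 FXR-UAS-bla HEK 293T cells carrying a UAS-driven beta-lactamase reporter were plated for 5 h at 37C/5% CO2, then exposed to DMSO-dissolved Tox21 10K compounds for 16 h at 37C. A LiveBLAzer B/G FRET substrate was loaded for 2 h at room temperature before fluorescence reading.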

Experiment [7] in a line: qHTS assay to identify small molecule antagonists of the farnesoid-X-receptor (FXR) signaling pathway - cell viability counter screen (AID 743221; active means well fitted cell-killing curve with a large enough effect in the repeat runs, not every such curve was filed as active; further: nearly all actives have a fitted effect of over 50% in size; further: potency means the concentration at half of the fitted maximal effect). The method, boiled down: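 HEK 293T FXR-bla cells, 5 h pre-incubation; compound + CDCA 50 uM final, 16 h, 37 C; beta-lactamase FRET read first, then CellTiter-Glo luminescence, 30 min RT.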
Experiment [8] has as its target Vitamin D3 receptor (Homo sapiens) (UniProt P11473). Briefly: qHTS assay to identify small molecule agonists of the vitamin D receptor (VDR) signaling pathway (AID 743222). The method, boiled down: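 Tox21 cell reporter format: VDR-bla line, 16 h compound exposure in 5% CO2 at 37C, then fluorescence intensity after 2 h with LiveBLAzer B/G FRET substrate.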
For experiment [9] the target is unchanged. Kind of experiment: qHTS assay to identify small molecule antagonists of the vitamin D receptor (VDR) signaling pathway (AID 743223; active means well fitted inhibition curve with a large enough effect in the signal ratio in the repeat runs, not every such curve was filed as active; the % refers to the signal ratio; further: potency means the concentration at half of the fitted maximal effect). The method, boiled down: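 Beta-lactamase reporter read-out: FRET substrate fluorescence after 2 h at room temperature, following 16 h exposure of VDR-bla cells to test compound plus 3 nM (final) 1alpha,25-dihydroxyvitamin D3 agonist at 37C.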

Experiment [10] in a line: qHTS assay to identify small molecule agonists of the vitamin D receptor (VDR) signaling pathway - cell viability counter screen (AID 743224; active means well fitted curve in the direction sought with a large enough effect in the repeat runs; an effect the other way counts as inactive or inconclusive; further: series mostly up to about 63 µM; nearly all actives have a fitted effect of over 50% in size). The method, boiled down:
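CellTiter-Glo viability readout on VDR-bla cells, measured after 16 h of compound treatment at 37C in the same wells.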

The nature of experiment [11]: qHTS assay to identify small molecule antagonists of the vitamin D receptor (VDR) signaling pathway - cell viability counter screen (AID 743225; active means well fitted curve in the direction sought with a large enough effect in the repeat runs; an effect the other way counts as inactive or inconclusive; further: nearly all actives have a fitted effect of over 50% in size). The method, boiled down: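 Viability counter screen run in the same wells as the beta-lactamase reporter assay: HEK 293T VDR-UAS-bla cells, 16 h compound exposure at 37C with 3 nM (final) 1-alpha,25-dihydroxyvitamin D3. CellTiter-Glo luminescence, 30 min, room temperature.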

Experiment [12] in a line: qHTS assay to identify small molecule agonists of the NFkB signaling pathway - cell viability counter screen (AID 1159515). Further: series mostly up to about 61 µM; nearly all actives have a fitted effect of over 55% in size. The method, boiled down: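 Tox21 library compounds were tested for cytotoxicity against NFkB-bla ME-180 cells during a 5 hr exposure at 37 C. CellTiter-Glo luminescence served as the viability read-out.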
The nature of experiment [13]: qHTS assay to identify small molecule agonists of the endoplasmic reticulum stress response signaling pathway (AID 1159516; active means well fitted activation curve with a large enough effect in the signal ratio in the repeat runs, not every such curve was filed as active; the % refers to the signal ratio). The method, boiled down:
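Fluorescence at 460 and 530 nm (405 nm excitation) reports beta-lactamase from an ER stress response element in HeLa cells treated 5 hr at 37 C.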

Experiment [14] can be described thus: qHTS assay to identify small molecule agonists of the endoplasmic reticulum stress response signaling pathway - cell viability counter screen (AID 1159517). The method, boiled down:
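In parallel with the ESRE reporter read, cytotoxicity was scored by CellTiter-Glo luminescence (30 min, room temperature) on HeLa ESRE-bla cells dosed for 5 hr.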

Experiment [15] is described as follows: qHTS assay to identify small molecule antagonists of the retinoid-related orphan receptor gamma (ROR-gamma) signaling pathway - cell viability counter screen (AID 1159520; active means well fitted curve in the direction sought with a large enough effect in the repeat runs; an effect the other way counts as inactive or inconclusive; further: nearly all actives have a fitted effect of over 50% in size). The method, boiled down:
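Tet-on ROR gamma CHO cells were given compounds for 2 hr, then doxycycline hyclate at 1 uM final, and incubated 16 hr at 37 C. Viability was measured as ATP content by CellTiter-Glo luminescence.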

Experiment [16] has as its target Nuclear receptor ROR-gamma (Homo sapiens) (UniProt P51449). Kind of experiment: qHTS assay to identify small molecule antagonists of the retinoid-related orphan receptor gamma (ROR-gamma) signaling pathway (AID 1159521; active means well fitted curve in the direction sought with a large enough effect in the repeat runs; an effect the other way counts as inactive or inconclusive). The method, boiled down:
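Luminescence readout (ONE-Glo, 30 min RT) after 16 h doxycycline induction; loss of signal scored as antagonism. CHO cells with TET-inducible RORγ and RORE-LUC reporter; compounds added 2 h before 1 uM final doxycycline.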

The nature of experiment [17]: qHTS assay to identify small molecule agonists of the AP-1 signaling pathway - cell viability counter screen (AID 1159525). Further: nearly all actives have a fitted effect of over 55% in size. The method, boiled down: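 Same-well cytotoxicity counter screen of the Tox21 10K library in ME-180 cells. The readout is ATP-dependent luminescence after 5 h compound treatment. Data are normalised to DMSO and tetra n-octyl ammonium bromide controls.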

The target of experiment [18] is Retinoic acid receptor RXR-alpha (Homo sapiens) (UniProt P19793). Briefly: qHTS assay to identify small molecule agonists of the RXR signaling pathway (AID 1159527). Further: nearly all actives have a fitted effect of over 35% in size. The method, boiled down:
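Agonist mode; 9-cis retinoic acid positive control. HEK 293T UAS-bla reporter cells, 2% charcoal-stripped FBS, 16 hr compound exposure at 37 C/5% CO2. LiveBLAzer B/G FRET substrate 2 hr RT; ex 405, em 460/530 nm.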

A short description of experiment [19]: qHTS assay to identify small molecule agonists of the AP-1 signaling pathway (AID 1159526).
Experiment [20] deals with Peroxisome proliferator-activated receptor delta (Homo sapiens) (UniProt Q03181). Kind of experiment: qHTS assay to identify small molecule antagonists of the peroxisome proliferator-activated receptor delta (PPARd) signaling pathway (AID 743215; active means well fitted inhibition curve with a large enough effect in the signal ratio in the repeat runs, not every such curve was filed as active; the % refers to the signal ratio;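 further: cells stimulated with agonist L165041 at 300 nM final during compound exposure; series mostly up to about 62 µM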). The method, boiled down: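 Here, a reporter line (HEK293H, beta-lactamase under a UAS) measures PPARd signaling. Compounds are tested against agonist L165041 at 300 nM final concentration over 17 h at 37 C, with fluorescence read after substrate.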

Chain of Vitamin D3 receptor (Homo sapiens) (P11473 whole entry, looked up): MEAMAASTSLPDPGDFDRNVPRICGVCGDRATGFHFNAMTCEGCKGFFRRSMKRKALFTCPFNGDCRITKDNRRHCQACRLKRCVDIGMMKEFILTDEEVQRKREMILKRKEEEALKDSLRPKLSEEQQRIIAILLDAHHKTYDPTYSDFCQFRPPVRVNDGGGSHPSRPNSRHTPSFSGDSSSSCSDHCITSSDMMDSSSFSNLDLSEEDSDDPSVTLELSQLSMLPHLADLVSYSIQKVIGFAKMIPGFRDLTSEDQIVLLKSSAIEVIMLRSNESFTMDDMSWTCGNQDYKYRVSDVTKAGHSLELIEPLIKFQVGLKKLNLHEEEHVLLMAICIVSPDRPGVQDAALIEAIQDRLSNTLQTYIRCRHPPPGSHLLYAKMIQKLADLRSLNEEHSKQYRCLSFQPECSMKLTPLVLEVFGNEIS
Chain of Retinoic acid receptor RXR-alpha (Homo sapiens) (P19793 whole entry, looked up): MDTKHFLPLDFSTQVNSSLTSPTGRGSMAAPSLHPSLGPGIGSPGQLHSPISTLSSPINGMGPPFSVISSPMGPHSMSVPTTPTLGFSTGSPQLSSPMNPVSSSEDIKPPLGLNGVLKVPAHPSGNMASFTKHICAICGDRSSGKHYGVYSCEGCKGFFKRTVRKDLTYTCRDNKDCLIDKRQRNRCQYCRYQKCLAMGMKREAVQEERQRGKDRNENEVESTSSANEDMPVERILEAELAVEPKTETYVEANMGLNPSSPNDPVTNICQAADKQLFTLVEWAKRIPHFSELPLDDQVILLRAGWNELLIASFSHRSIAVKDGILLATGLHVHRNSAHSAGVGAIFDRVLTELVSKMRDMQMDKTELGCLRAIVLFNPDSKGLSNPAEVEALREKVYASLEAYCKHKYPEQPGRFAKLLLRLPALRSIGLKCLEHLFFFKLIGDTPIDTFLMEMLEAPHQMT

With `O=C1Nc2cc(Cl)ccc2Oc2ccccc21`, the Potency entry in experiment [1], in [3], in experiment [5], in experiment [7], in experiment [9] and in experiment [10] was “inactive” in each case. The Potency result in experiment [11], in experiment [12], in [13], in experiment [15], in experiment [16] and in [17] was “inactive” in each case. The Potency entry in experiment [18] is “inactive”. The result in [2], in experiment [4], in experiment [6], in experiment [8] and in [14] was inactive.
Turning to `CCCC(=O)OCC`, the Potency entry in [1], in experiment [3], in experiment [5], in experiment [9], in experiment [11] and in [12] was “inactive” throughout. In addition, the Potency result in [13], in experiment [15], in [16], in experiment [17] and in experiment [19] was “inactive” each time. Also, the result in [2], in experiment [8] and in experiment [14] was inactive.
Take `CCCC[C@H]1CN(CC2CCOCC2)C(=O)OC12CCN(C1(C)CCN(C(=O)c3c(C)ncnc3C)CC1)CC2`: the Potency result in [1], in experiment [5], in [7], in experiment [10], in experiment [11] and in experiment [12] was “inactive” in each case. In addition, the Potency entry in experiment [13], in experiment [15], in experiment [16], in experiment [17] and in [19] was “inactive” each time. Further, the call in experiment [2] and in experiment [14] was inactive.
In the case of `CCN(CC)CCOc1ccc2c(c1)C(=O)c1cc(OCCN(CC)CC)ccc1-2`, the result in experiment [2], in experiment [8] and in [14] was inactive. The Potency was 21.1 µM (active) in experiment [5], 26.6 µM (active) in experiment [7] and 21.3 µM (active) in [9]. Further, the Potency result in [12], in experiment [13], in experiment [15], in [16], in experiment [17] and in experiment [19] was “inactive” each time.
Take `O=C1c2cccc(O)c2C(=O)c2c(O)cc(CO)cc21`: the Potency entry in experiment [1], in experiment [3], in [5], in experiment [7], in experiment [9] and in experiment [10] was “inactive” in each case. For the same compound, the Potency entry in experiment [11], in [12], in experiment [13], in experiment [15], in [16] and in experiment [17] was “inactive” throughout. The Potency entry in [19] was “inactive”. The outcome in experiment [4], in experiment [6], in [8] and in experiment [14] was inactive.
For `COc1ccc([C@@H]2Sc3ccccc3N(CCN(C)C)C(=O)[C@@H]2OC(C)=O)cc1`, the Potency entry in [1], in [5], in experiment [7], in [9], in experiment [10] and in experiment [12] was “inactive” throughout. The Potency result in [13], in experiment [15], in [16], in experiment [17] and in experiment [19] was “inactive” in each case. Besides, the result in experiment [2], in [20], in [8] and in experiment [14] was inactive.
As for `Cn1c(=O)c2c(ncn2CC(O)CO)n(C)c1=O` (configuration not stated), the Potency result in [1], in [7], in experiment [10], in experiment [12], in experiment [13] and in experiment [15] was “inactive” each time. The Potency result in experiment [16], in [17] and in experiment [19] was “inactive” in each case. Further, the outcome in experiment [2], in experiment [20], in [4], in experiment [8] and in experiment [14] was inactive.
`CCCCOc1ccc(CC(=O)NO)cc1`: the result in experiment [20] and in experiment [14] was inactive. Besides, the Potency entry in experiment [9], in experiment [10], in experiment [11], in [12], in experiment [13] and in experiment [15] was “inactive” each time. Moreover, the Potency result in experiment [16], in experiment [17] and in experiment [19] was “inactive” each time.
`CC(C)(C)C1CCCCC1O` (configuration not stated): the Potency result in experiment [1], in experiment [3], in experiment [5], in experiment [7], in experiment [9] and in [10] was “inactive” throughout. For the same compound, the Potency entry in experiment [12], in experiment [13], in [15], in [16], in [17] and in experiment [18] was “inactive” in each case. Also, the outcome in experiment [2], in experiment [20], in experiment [4], in experiment [6], in experiment [8] and in [14] was inactive.
